Screening data: PubChem, National Center for Advancing Translational Sciences (NCATS)
Sampled rows, rich in hits. Any-hit rate of the full collection: about 3.2%.
VACV Venus inh: qHTS for Stage-Specific Inhibitors of Vaccinia Orthopoxvirus: Venus Reporter Primary qHTS; Potency, µM (top dose mostly 36.5 µM), inactives show at the highest dose activity change, negative = inhibition, most hits filed as inhibitors; Vaccinia virus Venus reporter expression, fluorescence; 330,000 tested, 0.46% active; calls by dose curve; tested in A549 cells; note: nearly all actives have a fitted effect of over 30% in size
Vaccinia mCherry: qHTS for Stage-Specific Inhibitors of Vaccinia Orthopoxvirus: mCherry Reporter Primary qHTS; Vaccinia virus mCherry reporter infection, fluorescence; Potency, µM (highest dose often 36.5 µM), without a hit: at the highest dose activity change, negative = inhibition, usual class: inhibitors; 310,000 tested, 0.63% active; AID 720579, 2013; calls by dose curve; tested in A549 cells; note: nearly all actives have a fitted effect of over 35% in size
Marburg entry inh: qHTS for inhibitors of binding or entry into cells for Marburg Virus. AID 540276, 2011. Potency, µM (highest dose often 37.8 µM), inactives show at the top dose activity change, negative = inhibition, hits mostly inhibitors. 300,000 tested, 1.8% active. Marburg virus pseudotyped entry inhibition, cell reporter; calls by dose curve; tested in HEK293 cells
LASV entry inh: qHTS for Inhibitors of binding or entry into cells for Lassa Virus | Lassa virus pseudotype entry inhibition, cell reporter | Potency, µM (doses to about 37.9 µM), without a hit: top-dose activity change, negative = inhibition, usual class: inhibitors | 300,000 tested, 1.2% active | AID 540256, 2011; calls by dose curve; tested in HEK293 cells; note: nearly all actives have a fitted effect of over 50% in size
FMDV inh: High Throughput Screening for Foot and Mouth Disease Virus Antivirals; FMDV antiviral cell-based qHTS; Potency, µM (top dose mostly 57.9 µM), without a hit: top-dose activity change, negative = inhibition, usual class: inhibitors; 410,000 tested, 1.2% active; AID 1159524, 2015; calls by dose curve; tested in HEK293T cells; note: read-out not given here; nearly all actives have a fitted effect of over 45% in size
* hit, by the source's call; i = inactive; ? = inconclusive; · = no result given; ! = a repeat was not active; [ ] = another dose, or the depositor's remark. % is set by controls: 0 for no effect and ±100 for the full control effect; potency is the fitted concentration of half-maximal effect.

SMILES	VACV Venus inh	Vaccinia mCherry	Marburg entry inh	LASV entry inh	FMDV inh
COCc1ccc(CN2CCOc3c(cc(-c4ccc(SC)cc4)cc3OC)C2)o1	1.2%	-7.7%	·	·	-3.4%
CC1(C)C(=O)NC2=C1C(=O)C(=O)c1ccccc12	·	·	·	·	14.1µM*
Nc1ccc(/C=C/c2cc(Cl)nc3ccccc23)cc1	-13.6%	-5.3%	·	·	·
CCn1c(=O)c(=O)[nH]c2cc(C(=O)NC3CCCc4ccccc43)ccc21 (stereo not given)	·	·	20.6µM*	?	23.7%
COc1ccc2c(c1)[C@@]1(OCCC=C[C@@H]1C)C(=O)N2Cc1ccc(Br)cc1	·	·	5.4%[14.2 µM]	·	·
Cc1cccc(OCC(=O)NCCc2nc3ccccc3[nH]2)c1C	-9.6%	-10.6%	-0.9%[46.1 µM]	0.7%[46.1 µM]	-29.3%
O=C(O)/C=C/C(=O)Nc1ccc(OC(F)F)cc1	-1.6%	i	·	·	11.9%
COc1cc(C#Cc2c(-c3cncn3C)n(C)c3ccc(-c4cc(OC)c(OC)c(OC)c4)cc23)cc(OC)c1	11.2µM*	?	·	·	-11.2%
COc1ccc(CN(C)C(=O)c2ccc(OCC(=O)Nc3cccc(C(F)(F)F)c3)c(OC)c2)c(OC)c1	?	-2.6%	?	?	?
CCCCCCCCNC(=S)NCCN1CCCCC1	·	·	14.6µM*	?	?
O=C(C[n+]1ccncc1)c1cccc2ccccc12	6.0%	-9.0%	·	·	·
COc1cc(C(=O)Nc2ccc3nc(N4CCN(C)CC4)cc(C)c3c2)cc(OC)c1OC	·	·	·	·	-15.7%
OC(c1cc(-c2ccc(Cl)cc2)nc2ccccc12)C1CCCCN1 (stereo not given)	14.1µM*	?	·	·	?
CN(C)c1ccc(/C=C2\C=Cc3ccccc32)cc1[N+](=O)[O-]	-7.1%	i	·	·	·
C[C@@H]1O[C@H](O[C@H]2C[C@@H](O)[C@]3(CO)[C@H]4[C@H](O)C[C@]5(C)[C@@H](C6=CC(=O)OC6)CC[C@@]5(O)[C@H]4CC[C@]3(O)C2)[C@@H](O)[C@H](O)[C@H]1O	·	·	0.0651µM*	·	·
O=C(/C=C/c1ccc(Cl)cc1)c1ccc([N+](=O)[O-])o1	10µM*	8.91µM*	·	·	?
OC[C@@H]1CN(Cc2ccc(-c3ccccc3)cc2)C[C@H](n2cnc3c(NCc4ccco4)ncnc32)O1	-23.3%	13.3%	·	·	31.6µM*
O=C(c1cc(-c2ccccc2)on1)N1CCOc2ccc(CN3CCN(c4ccccn4)CC3)cc2C1	-18.5%	i	·	·	-1.4%
Cc1cccc(C(=O)N[C@H](C(=O)Nc2ncc(C)s2)C(C)C)c1	?	12.6µM*	4.7%[46.1 µM]	·	40.1%
CCN(CC)CCCn1c2c(c(SCC(=O)Nc3nc4ccccc4s3)nc1=O)CCC2	?	?	?	?	4.7%
COc1ccc(Cn2ccnc2SCC(=O)NC2CCCCC2)cc1	-17.4%	-5.5%	-15.0%	?	-9.1%
Cc1ccc(-c2cc3cccc[n+]3cc2-c2ccc(C)cc2)cc1	-21.2%	-6.5%	3.16µM*	6.51µM*	39.8µM*
FC(F)Sc1ccc(NC(=S)NCc2ccccc2)cc1	?	-1.3%	?	?	50.1%
CCN(Cc1ccccc1)c1ccc(/C=N/N=C(N)N)cc1	11.2µM*	?	6.51µM*	8.2µM*	?
COc1ccccc1C(=O)N(Cc1cc2cccc(C)c2nc1N1CCC(O)CC1)C1CC1	5.1%	-13.5%	·	·	-6.9%
SMILES	VACV Venus inh	Vaccinia mCherry	Marburg entry inh	LASV entry inh	FMDV inh
COCC(=O)O[C@]1(CCN(C)CCCc2nc3ccccc3[nH]2)CCc2cc(F)ccc2[C@@H]1C(C)C	?	-16.6%	7.3µM*	5.17µM*	?
COC(=O)C1=C(C)N(Cc2ccccc2)C(=NCc2cc(OC)c(OC)c(OC)c2)NC1c1cccc(F)c1 (stereo not given)	·	·	-16.7%[14.2 µM]	?	·
O=C(NNC(=O)c1cc(-c2ccccc2)nc2ccccc12)Nc1cccc(Cl)c1	-30.0%	?	?	-14.9%	0.0%
CCc1cc(C(=O)N(C)CC(=O)Nc2c(Cl)cccc2Cl)sc1C	-10.5%	i	?	8.91µM*	-18.6%
O=C1NCCc2c1[nH]c1ccc([N+](=O)[O-])cc21	-19.6%	-23.9%	12.9%[46.1 µM]	·	3.0%
Cc1cnc(CNC(=O)c2c3n(c(C)cc2=O)-c2ccccc2SC(c2ccsc2)C3)cn1 (stereo not given)	-10.4%	-11.7%	·	·	-15.1%
Cc1cc(Cl)ccc1OCCSc1nnc(-c2cccs2)o1	7.4%	5.2%	-5.7%[46.1 µM]	-2.0%[46.1 µM]	0.5%
CC1=Nc2cc(C(=O)NC3CCCCC3)ccc2Sc2ccc(Cl)cc21	-22.8%[7.34 µM]	-26.7%[7.34 µM]	·	3.98µM*	-20.4%
Cc1[nH]n2c(=O)cc(-c3ccccc3Cl)nc2c1-c1ccccc1	-29.2%	?	-25.3%[46.1 µM]	?	-22.7%
COc1ccc(COC(=O)N/N=C2/C[C@@H](O)[C@@H](O)[C@@H]3[C@@H]4C(=O)N(Cc5ccccc5)C(=O)[C@H]4CC[C@H]23)cc1	·	·	-25.3%[14.2 µM]	·	·
CC(=O)N1CCN(S(=O)(=O)c2cccc(C(=O)N(C)Cc3ccc(C)o3)c2)CC1	-14.1%	i	6.8%	0.7%[46.1 µM]	9.3%
COC(=O)C1=CN(Cc2ccc(OC)cc2)C=C(C(=O)OC)C1c1ccsc1	-2.8%	-8.0%	?	10µM*	-7.6%
O=C(CSc1ccccc1C(=O)NCc1ccccc1)NC12CC3CC(CC(C3)C1)C2	?	?	?	10µM*	?
CCc1cnc2ccccc2c1/C=C/c1ccc(N(C)C)cc1	-18.2%	-4.7%	·	·	·
O=C(NCCc1cccc(Cl)c1)c1ccc(OC2CCN(Cc3ccccn3)CC2)cc1	·	·	·	·	28.2µM*
O=C(c1nc[nH]c1C(=O)N1CCN(c2ccccc2)CC1)N1CCN(c2ccccc2)CC1	-15.1%	-9.8%	·	·	-23.6%
CCN1C(=O)/C(=C/c2ccc3c(c2)CCN3CCCCl)C(=O)NC1=S	14.9%	11.6%	-25.3%	-17.9%	?
CCOc1cccc(C(=O)Nc2nc(-c3ccc(S(=O)(=O)N4CCOCC4)cc3)cs2)c1	-23.7%	·	-1.1%	?	17.8µM*
O=C(/C=C1\NC2(CCCC2)Cc2ccccc21)N1CCOCC1	-17.6%	·	-10.0%	-13.8%	?
CCOc1ccccc1N(CC)C(=O)c1ccc2c(=O)n3c(nc2c1)CCCCC3	-8.0%	-14.4%	8.91µM*	-8.1%[46.1 µM]	-21.1%
CCOC(=O)c1cccc(NC(=O)c2cc3c(=O)n(C)c4ccccc4c3n2C)c1	-27.6%	-17.6%	6.0%[46.1 µM]	5.8%[46.1 µM]	-26.3%
Cc1ccc(OCCOc2cccc(C=C3C(=O)NC(=O)NC3=O)c2)c(C)c1	-8.7%	-12.4%	?	?	14.1µM*
CC(C)c1oc(=O)cc2c1[C@@H](O)[C@H]1OC(=O)[C@@]3(C)C[C@@H](O)[C@@H](O)[C@@]2(C)C13 (stereo not given in full)	2µM*	?	3.26µM*	6.51µM*	?
